Data: PubChem BioAssay AID686979 (National Center for Advancing Translational Sciences (NCATS), 2013)
Where “and” joins values, the source holds several entries; their conditions need not be identical. Equal values may be shown once. The whole screen tested about 420,000 compounds, of which about 50,000 (12%) were called active. Another 26% or so got no clear call; they are omitted. The entries come from a sample that favours actives as a whole. Unmarked numbers belong to inactive results. Calls come from the whole dose curve; as a rule, active = well fitted inhibition curve with a large enough effect; inconclusive = small, poorly fitted or top-dose-only effect; inactive = flat fitted curve, though single readings scatter.

test: qHTS for Inhibitors of human tyrosyl-DNA phosphodiesterase 1 (TDP1): qHTS in cells in presence of CPT; conditions: chicken DT40 Tdp1-/-;hTDP1 cells + 20 nM CPT, ATP luminescence, 48 h; series mostly up to 46.2 µM; activity change, negative = growth inhibition: at the top concentration; note: nearly all actives have a fitted effect of over 55% in size
Method in brief: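 Chicken DT40 Tdp1-/- cells complemented with human TDP1, 400 cells/well, exposed to compounds plus 20 nM camptothecin for at least 48 h at 37 C; viability read as ATP content by CellTiter-Glo luminescence.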
% is set by controls: 0 for no effect and ±100 for the full control effect; potency is the fitted concentration of half-maximal effect.

| SMILES | activity change, negative = growth inhibition | Potency |
| --- | --- | --- |
| O=C(Cc1ccccc1[N+](=O)[O-])N1CCN(Cc2ccc3c(c2)OCO3)CC1 | -19.9% | – |
| c1cncc(CNC2=NCCC2)c1 | 3.64% | – |
| CN(C)C(=O)Oc1cc(=O)n2c3c(cccc13)CCC2 | -1.55% | – |
| COC(=O)C1=C(c2cc3ccccc3s2)C[C@@H]2CC[C@H]1N2C(=O)NC(C)C | – | 23.1 µM (active) |
| O=[N+]([O-])c1ccc(Cl)c(Cl)c1 | – | inactive |
| CNC(=O)O/N=C(\N)Cc1csc2ccc(Cl)cc12 | – | 16.4 µM (active) |
| O=C(N/N=C/c1c(O)n(C2CC2)c(=S)[nH]c1=O)c1ccccc1Cl | 13.4% | – |
| CCc1ccccc1NC(=O)c1sc2nc3c(cc2c1N)CN(Cc1ccccc1)CC3 | – | 7.31 µM (active) |
| Fc1ccc(N2CCN(Cc3ccc4c(c3)OCO4)CC2)cc1 | -24.2% | – |
| O=c1[nH]c(=O)n(Cc2ccccc2)c(O)c1/C=N/Nc1c(F)c(F)c(F)c(F)c1F | -13.6% | – |
| c1ccc(CCCCN2CCC(c3ccccc3)CC2)cc1 | – | 16.8 µM (active) and 23.1 µM (active) |
| CCOC(=O)C1(c2ccccc2)CCN(CC(O)c2ccc(NC(C)=O)cc2)CC1 (stereo unspecified) | 11.8% | – |
| CCOc1ccc(-c2cc(C)[n+](CCN(CC)CC)c(-c3ccc(OCC)cc3)c2)cc1 | – | 0.206 µM (active) |
| CCN(CC)C(=O)c1ccc(NC(=O)c2cc(-n3cnnc3)ccc2Cl)cc1 | -5.77% | – |
| C=CCSSCC=C | -2.1% | – |
| COC(=O)C(O)(c1ccc(NC(=O)c2ccco2)c(OC)c1)C(F)(F)F (stereo unspecified) | -6.8% | – |
| CCCC(C)n1[nH]c(=O)c2c1NC(=O)CSC2c1ccc(OC)c(OC)c1 (stereo unspecified) | -9.47% | – |
| CCOC(=O)C(O)(c1ccc(NC(=O)c2ccco2)c(OC)c1)C(F)(F)F (stereo unspecified) | -27.8% | – |
| CCOC(=O)C(O)(c1ccc(N=Cc2ccccc2O)c(C)c1)C(F)(F)F (stereo unspecified) | -6.07% | – |
| O=C(N/N=C/c1ccc([N+](=O)[O-])o1)c1cc([N+](=O)[O-])cc([N+](=O)[O-])c1O | -39.1% | – |
| COc1cc2c(cc1OC)[C@@H]1C(=O)c3ccc(O)c(CC=C(C)C)c3OC1CO2 (stereo partly specified) | 2.99% | – |
| O=c1c2ccccc2nc(CBr)n1-c1ccc(Cl)cc1 | -28.4% | – |

| SMILES | activity change, negative = growth inhibition | Potency |
| --- | --- | --- |
| c1ccc(N2Cc3ccccc3-n3nncc3C2)nc1 | -11.6% | – |
| O=c1[nH]c2ccccc2n1C1CCN(C(c2ccccc2)c2nnnn2Cc2ccccc2)CC1 (stereo unspecified) | – | 18.4 µM (active) |
| COC(=O)C1=C(c2ccc(-c3ccccc3)c(F)c2)C[C@@H]2CC[C@H]1N2C(=O)NCc1ccc(F)cc1 | – | 16.4 µM (active) |
| Cc1c(Oc2cc(NN3CCCCC3)c([N+](=O)[O-])cc2[N+](=O)[O-])cccc1[N+](=O)[O-] | -26.6% | – |
| Cc1ccc(N2C(=O)NC(=O)C(CCc3ccncc3)(Cc3cccc(Cl)c3Cl)C2=O)cc1 (stereo unspecified) | -5.48% | – |
| O=[N+]([O-])c1cnc2ccc3ccccc3c2c1 | 6.91% | – |
| COc1cc(-n2c(=S)[nH]c3ccc(C)cc3c2=O)c(Cl)cc1Cl | – | 8.2 µM (active) |
| CC(=O)c1ccc(S(=O)(=O)N2CCN(c3nc4c(C)c(C)ccc4cc3C#N)CC2)cc1 | – | 7.08 µM (active) |
| Cn1c(O)c(C=Nc2ccc3c(c2)CCC3)c(=O)n(C)c1=O | -10.6% | – |
| CC12CN3CC(C)(CN(C1)C3c1cccs1)C2 (stereo unspecified) | -8.6% | – |
| COC(=O)[C@@H]1C(OC(=O)c2ccccc2)CC2CCC1N2C (stereo partly specified) | -19.5% | – |
| O=C1C2CCN(CC2)C1(CO)CO | – | 2.66 µM (active) |
| CCOC(=O)[C@]12Cc3cc(OC)ccc3[C@H]1N(C(C)C)C(=O)c1ccccc12 | – | 13 µM (active) |
| CN(C)P(=S)(Nc1ccccc1)C(Cl)(Cl)Cl (stereo unspecified) | -3.66% | – |
| COC(=O)COc1cc(C)cc2oc(=O)c3c(c12)CCCC3 | -6.26% | – |
| c1csc(CN2CCCC3(CCNCC3)C2)n1 | 0.355% | – |
| CSc1nc2ccc(C)cc2c(=O)n1-c1cccnc1 | -17.6% | – |
| Cc1cccc(-n2c(C)nc3cc(C(=O)N4CCC5(CC4)OCCO5)ccc32)c1 | – | 20.6 µM (active) |
| OCC#CC[N+]1(CC#Cc2ccccc2)CCCC1 | -6.84% | – |
| O=C(COc1ccccc1Cl)Nc1ccc2nc(SCC(=O)N3CCCC3)sc2c1 | – | 20.6 µM (active) |
| CNC(=O)O/N=C(\N)Cc1csc2ccccc12 | -3.18% | – |
| CC(=O)c1c(O)n(C2CCCCCC2)c(=O)[nH]c1=O | – | 18.4 µM (active) |

| SMILES | activity change, negative = growth inhibition | Potency |
| --- | --- | --- |
| O=C(COc1ccc2ccccc2c1)N1CCN(Cc2ccncc2)CC1 | -27.5% | – |
| Cc1cccc(Cn2cccc(C(=O)Nc3ccc4c(c3)OCCO4)c2=O)c1 | – | 9.2 µM (active) |
| CN1CCN(Cc2ccccc2C(F)(F)F)CC1 | -1.55% | – |
| CC(=C1C(=O)c2ccccc2C1=O)N1CCN(CCN=Cc2c(O)n(C)c(=O)n(C)c2=O)CC1 | -15% | – |
| Cc1cc(OCc2cc(C(=O)O)oc2C)c2c3c(c(=O)oc2c1)CCCC3 | -16% | – |
| N[C@@H](Cc1c[nH]c2ccccc12)c1nnc(SCc2c(F)cccc2Cl)o1 | -13% | – |
| COC1=CC=C2[C@H]3Cc4ccc(OC)c5c4[C@@]2(CCN3C)C1O5 (stereo partly specified) | -2% | – |
| Cc1nc2ccc(N3CCN(C)CC3)cc2nc1C | 25.9% | – |
| O=C(OCCN1CCOCC1)C1(c2ccccc2)CCCC1 | 7.49% | – |
| CCOC(=O)C1(Cc2ccc(Cl)cc2)CCN(C(C)CCn2cccn2)CC1 (stereo unspecified) | -24.1% | – |
| COC(=O)C1=C(c2ccccc2)C[C@@H]2CC[C@H]1N2C(=O)N1CCCCC1 | – | 5.8 µM (active) |
| CC(C)Oc1cccc(C(=O)C2CCCN(C3CCOCC3)C2)c1 (stereo unspecified) | -16.9% | – |
| C=Cn1ccnc1P(=S)(c1cc(N(CC)CC)ns1)c1nccn1C=C | -23.1% | – |
| CC1=CC(=Cc2sc3ccccc3[n+]2C)C=C(C)O1 | – | 0.164 µM (active) |
| Cc1c(C(=O)O)cccc1-n1c(C)cc(/C=C2\C(=O)NC(=O)N(c3ccc4c(c3)OCO4)C2=O)c1C | 22.5% | – |
| N[C@H](C(=O)O)c1cc(=O)[nH]o1 | -1.29% | – |
| OC1/C(=C/c2ccc(C(F)(F)F)cc2)N2CCC1CC2 (stereo unspecified) | -15% | – |
| O=C1NC(=O)C(CCc2ccccn2)(Cc2cccc(Cl)c2Cl)C(=O)N1c1ccc(Br)cc1 (stereo unspecified) | -15% | – |
| CC1CC=CCC12C(=O)NC(=S)NC2=O (stereo unspecified) | -9.4% | – |
| C1CC[C@H]([C@@]23C[C@H](C[C@H]4CCCN[C@H]42)[C@@H]2CCCCN2C3)NC1 | -5.16% [at 9.04 µM] | – |
| CCOP(=S)(OCC)C(O)CCCCCn1c(=O)c(F)cn(C2CCCO2)c1=O (stereo unspecified) | -1.03% | – |
| Cc1cc(C)cc(C(=O)N(CCc2ccccc2)C2=CC3CCC(C2)N3C)c1 (stereo unspecified) | – | 20.6 µM (active) |

| SMILES | activity change, negative = growth inhibition | Potency |
| --- | --- | --- |
| CC12CCC3C(CCC4CC(=O)CCC43C)C1CC(=NO)C2=O (stereo unspecified) | -29.9% | – |
| CC(C)c1ccc(OCC(=O)N2CCCN(C)CC2)cc1 | -3.5% | – |
| O=C1NC(=O)C(C/C=C/c2ccccc2)C(=O)N1 | -18.8% | – |
| c1ccc2sc(C3CCCNC3)nc2c1 (stereo unspecified) | -7.24% | – |
| CCC1(CC(C)c2ccccc2)C(=O)NC(=O)NC1=O (stereo unspecified) | -0.717% | – |
| CC1CNCCN1c1ccc(Cl)cc1 (stereo unspecified) | -17.2% | – |
| O=C(N/N=C/c1c(O)n(C2CC2)c(=S)[nH]c1=O)c1ccccc1 | -2.43% | – |
| COc1c(O)ccc2c1-c1c3c(cc4c1C(C2)N(C)CC4)OCO3 (stereo unspecified) | 1.12% | – |
| O=C(/C=C/c1cccs1)c1cc(Cl)ccc1OC(=O)N1CCOCC1 | – | 16.4 µM (active) |
| COC(=O)N(c1ccc(OC)cc1)P1(=S)OCCC(C)O1 (stereo unspecified) | – | 14.6 µM (active) |
| COc1ccc(-c2nc(CS(=O)CC(=O)N3CCC4(CC3)OCCO4)c(C)o2)cc1 (stereo unspecified) | -11.2% | – |
| c1csc(CN2CC3(CCNCC3)C2)n1 | -12.3% | – |
| O=C(c1ccccc1[N+](=O)[O-])N1CCC2(CC1)OCCO2 | -10.9% | – |
| CC[N+]1(CCOC(=O)C(O)(c2ccccc2)c2ccccc2)CCCCC1 | 3.37% | – |
| Cn1c(O)c(C=NCCCC(=O)O)c(=O)n(C)c1=O | 2.87% | – |
| COc1ccc2[nH]cc(CCNCc3ccc(Br)cc3)c2c1 | – | 13 µM (active) |
| c1ccc2c(c1)[I+]c1ccccc1-2 | – | 33.5 nM (active) and 15.8 nM (active) and 79.4 nM (active) |
| CCCCC(=O)N/N=C/c1c(O)n(CC)c(=S)n(CC)c1=O | – | 18.4 µM (active) |
| CCNc1nc2[nH]c(=O)c3c(c2s1)OC(N)=C(C#N)C3c1cccs1 (stereo unspecified) | -26.8% | – |
| CCCCOc1ccc(C(=O)N2CC(=O)Nc3ccc(Br)cc3C2c2ccc(F)cc2)cc1 (stereo unspecified) | – | 23.1 µM (active) |
